# DYRK1A inh = rat Dyrk1A kinase inhibitors, primary screen, biochemical, single point, plate reader. Dual specificity tyrosine-phosphorylation-regulated kinase 1A (Rattus norvegicus), Q63470. ADP-Glo luminescence, NFATc1 peptide. inhibition, % at 12.5 µM. hit rate 0.43% among 310,000; in the data active = inhibition above about 50%;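 also: plate controls were vehicle with enzyme for no effect and no enzyme for full effect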
# B2AR ag = beta2AR agonists driving receptor internalization, primary screen, cell-based, FAP fluorogen, flow cytometry; Beta-2 adrenergic receptor (Homo sapiens), P07550; Am2.2-beta2AR cells; response, % (concentration not given with the values); hit rate 0.43% among 340,000; AID 504454, 2011;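 active = response above a set limit, near 3 SD of response in nonfluorescent compounds, cut at about 42% in these data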
# Target sequence (P07550 whole entry, looked up): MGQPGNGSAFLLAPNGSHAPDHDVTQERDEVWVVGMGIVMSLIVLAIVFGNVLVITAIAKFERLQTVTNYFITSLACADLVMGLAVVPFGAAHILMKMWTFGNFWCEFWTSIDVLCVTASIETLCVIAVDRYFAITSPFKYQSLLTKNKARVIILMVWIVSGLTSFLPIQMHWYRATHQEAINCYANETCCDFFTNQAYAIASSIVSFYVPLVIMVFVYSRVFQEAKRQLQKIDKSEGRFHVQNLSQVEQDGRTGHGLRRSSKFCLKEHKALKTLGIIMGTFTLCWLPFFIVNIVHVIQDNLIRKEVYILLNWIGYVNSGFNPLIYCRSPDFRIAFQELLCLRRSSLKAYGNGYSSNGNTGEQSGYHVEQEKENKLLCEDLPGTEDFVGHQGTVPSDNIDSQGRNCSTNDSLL
# dFosB activator = activators of delta FosB homodimer, primary screen, biochemical, fluorescence polarization, TAMRA-CDK5 oligo, single point; Protein FosB (Mus musculus), P13346; purified delta FosB; percent of positive-control signal above neutral wells; activation, % at 25 µM; hit rate 0.99% among 340,000; AID 493131, 2011;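 active = mean activation above about 17%, with every replicate also reaching it, limit read from the data, passing the limit was not always enough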
# Bfl-1 A1 inh = caspase 3/7 activation in MEF A1-2A-BIM cells, primary screen, A1 inhibitor project, cell-based, luminescence, HTS. Caspase-Glo 3/7 luminescence, 3 h; percent of clofoctol response, vehicle zero. caspase activation, % (test concentration not listed). hit rate 0.066% among 330,000. AID 2462, 2010;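 active = over half of replicate activation scores above 10%, or exactly half above 10 with the replicate mean above 10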
# * hit, by the source's call; ? = inconclusive; · = no result shown. Hits are enriched below; roughly 1.6% of the tested compounds scored in any of these assays.
SMILES,DYRK1A inh,B2AR ag,dFosB activator,Bfl-1 A1 inh
CN(c1ccccc1)S(=O)(=O)c1ccc(NC(=O)c2nc(S(C)(=O)=O)ncc2Cl)cc1,-2,90*,-3,1
CC(=O)c1ccccc1NC(=O)COC(=O)Cc1cccc(C(F)(F)F)c1,-2,2,-6,0
COc1cccc(C(=O)Nc2cccc3c2ccc2cccn23)c1,·,4,-7,0
Cc1c(NC(=O)Nc2ccc(Cl)cc2)c(=O)n(-c2ccccc2)n1C,-6,0,6,1
COc1ccc2[nH]c3c(c2c1)CCN1C(=O)C(CC(=O)NCCc2ccccn2)C[C@H](C(=O)N2CCOCC2)[C@@]31CCC1CCCC1 (stereo partly drawn),0,0,-11,·
CC(OC(=O)c1cc(=O)[nH]c2ccccc12)C(=O)NC1CCCC1 (stereo not drawn),1,-9,-1,-2
C#CCOCCOCCOCCNc1nc(N2CCN(C(=O)[C@H](CCCCN)n3cc([C@@H](N)C(C)CC)nn3)CC2)nc(N2CCN(C(=O)[C@H](Cc3cc4ccccc4[nH]3)n3cc([C@@H](N)C(C)CC)nn3)CC2)n1 (stereo partly drawn),·,5,63*,1
O=C(Cc1ccc(-n2c(=O)c3sccc3n(CC(=O)Nc3ccccc3)c2=O)cc1)NCc1ccco1,-1,-15,73*,-1
COc1cc2c(-c3ccccc3)c(C)oc2cc1/C=N/NC(N)=S,2,-5,1,6.7*
COc1cc(C(O)P(=O)(OCCC(C)C)c2ccc(N(C)C)cc2)cc(OC)c1OC (stereo not drawn),-8,4,-2,1
O=C(COc1ccc(Cl)cc1Cl)N/N=C/c1ccc[nH]1,-6,1,-7,-1
COc1ccc(CCC(=O)OCC(=O)N(C)c2c(N)n(Cc3ccccc3)c(=O)[nH]c2=O)cc1,0,4,-4,1
O=C(CN1CCCC1c1cccs1)Nc1cccc(S(=O)(=O)N2CCCC2)c1 (stereo not drawn),1,-5,-18,1
O=C(CCN1C(=O)/C(=C/c2ccc(F)cc2)SC1=S)NCCc1ccc(O)cc1,-4,6,68*,-1
CN(C)CCCN(C(=O)COc1ccc(Cl)cc1)c1nc2cc3c(cc2s1)OCO3,3,7,39*,0
Nc1cccc(-c2c[nH]c3ncc(-c4cccnc4)cc23)c1,77*,14,-5,·
CCOC(=O)c1c(NC(=O)COC(=O)c2ccc(O)cc2)sc(C(=O)NC)c1C,-2,7,-6,-1
CN(C(=O)c1cccc(NC(=O)Cc2ccc(NC(=O)C3CCCN(C(=O)C4CCC4)C3)cc2)c1)C1CCCC1 (stereo not drawn),-3,-2,-7,·
CCOC(=O)c1ccc(NC(=O)CN2C(=O)NC3(CCC(C)CC3)C2=O)cc1 (stereo not drawn),1,1,?,0
COc1ccc(OC)c2sc(N(CCN(C)C)C(=O)/C=C/c3cccs3)nc12,1,19,40*,0
CCOCCCN(C)C1CCN(S(=O)(=O)c2csc(C(N)=O)c2)CC1,·,7,-5,0
CCCCC(=O)O[C@H]1CC[C@H]2[C@@H]3CCc4cc(O)ccc4[C@H]3CC[C@]12C,5,43*,-7,0
CN(C)C(=O)CCC(=O)N1CCCC(C(=O)c2ccc(C(F)(F)F)cc2)C1 (stereo not drawn),6,-5,-5,1
Cc1cc(C)c2nc(NNC(=O)c3ccc(S(=O)(=O)N4CC(C)CC(C)C4)cc3)sc2c1 (stereo not drawn),7,43*,-7,0
O=C(/C=C/c1ccco1)NC(=S)Nc1ccc(C(=O)O)cc1,18,-1,-16,1
SMILES,DYRK1A inh,B2AR ag,dFosB activator,Bfl-1 A1 inh
COc1ccc(CCNC(=O)C2CCN(S(=O)(=O)c3ccc(C)cc3)CC2)cc1,-1,-1,4,0
O=C(Nc1ccc([N+](=O)[O-])cc1)c1nc[nH]c1C(=O)NC1CCCCC1,4,4,3,47*
COc1ccccc1-c1sc2ccccc2c1-c1ccc(OCCN2CCCCC2)cc1,2,10,?,·
O=C(N[C@@H](Cc1ccccc1)C(=O)N[C@@H](Cc1ccccc1)C(=O)O)OCc1ccccc1,3,5,-4,0
Cc1ccc(NS(=O)(=O)c2ccc(C(=O)N3CCCC(C(F)(F)F)C3)cc2)cc1 (stereo not drawn),2,-2,-2,-1
O=C(NC1CCCN(C2Cc3ccccc3C2)C1)c1ccc(F)cc1Cl (stereo not drawn),1,-1,-6,1
COc1cc(/C=C2\SC(=S)N(CC(=O)Nc3ccc(O)cc3)C2=O)cc(OC)c1OC,-5,1,18*,·
COc1ccc2c(c1)CCc1cnc(N)nc1-2,·,-4,-7,0
COCCCNC(=O)c1c(NC(=O)C2COc3ccccc3O2)sc2c1CCCC2 (stereo not drawn),5,4,-8,-2
Cc1ccc(NCCN(C)C)c2c(=O)c3cc(O)ccc3sc12,42,-7,43*,·
CN(C)c1ccc2nc3c(=O)[nH]c(=O)nc-3n(CC(O)C(O)C(O)CO)c2c1 (stereo not drawn),2,-1,117*,0
CC(=O)c1ccc(NC(=O)COC(=O)c2ccccc2Sc2ccccc2C#N)cc1,6,-6,40*,0
CCCn1c(=S)[nH]c2cc(C(=O)NCC3CCCO3)ccc2c1=O (stereo not drawn),1,5,3,0
CCN(c1ccccc1)S(=O)(=O)c1ccc(Oc2ccc(C(C)=O)cc2OC)nc1,2,-1,-9,-1
CC(C)(C)c1ccc(C(O)CCCN2CCC(C(O)(c3ccccc3)c3ccccc3)CC2)cc1 (stereo not drawn),7,64*,7,1
O=C(NCCC1=CCCCC1)c1cccc(S(=O)(=O)N2CCCCC2)c1,-1,22,-8,0
COc1cc(NC(=O)CCCn2c(=S)[nH]c3ccccc3c2=O)cc(OC)c1OC,·,0,-11,0
O=c1[nH]cnc2c1sc1nc3c(c(-c4ccc(Cl)cc4)c12)CCC3,12,0,-23,0
O=C(C1=C(O)C(=O)N(CCN2CCOCC2)C1c1ccc(F)cc1)c1cc2ccccc2o1 (stereo not drawn),-6,75*,-3,0
O=C(NCc1ccc2c(c1)OCO2)c1cc2n(n1)C(C(F)(F)F)CC(c1ccc3c(c1)OCO3)N2 (stereo not drawn),0,-5,21*,0
CCOc1ccccc1NC(=O)c1nnn(CC(=O)Nc2cc(C)cc(C)c2)c1N,·,1,26*,0
COc1ccc(N=c2cc(-c3ccc(O)cc3)oc3ccccc23)cc1,2,7,42*,0
Cc1ccc(/C=N/Nc2ccnc3cc(Cl)ccc23)c(C)c1,1,19,49*,-1
CN(CC(=O)N1CCN(c2ccccn2)CC1)S(=O)(=O)c1ccc2ccccc2c1,6,-2,-3,0
CCOc1ccc(N(C)S(=O)(=O)c2ccc(C)c(C(=O)Nc3nnc(C4CC4)s3)c2)cc1,·,-1,-14,1
CC(C)c1ccc2[nH]c(O)c(N=NC(=O)c3cccc(S(=O)(=O)Nc4ccc(Cl)cc4)c3)c2c1,-2,-5,1,13*
O=S(=O)(NCCNS(=O)(=O)c1ccc(F)cc1)c1ccc(F)cc1,0,0,-4,0
Cc1cc(C)cc(NC(=O)Cn2nnc(C(=O)NCCc3ccccc3)c2N)c1,0,-6,83*,1
C(=NN=C(NN=Cc1cccs1)NN=Cc1cccs1)c1cccs1,0,4,21*,·
CC(=O)c1nc2ccccc2n1S(=O)(=O)c1ccc(C)cc1,-1,-13,6,0

# Bioassay records from PubChem.
